High-throughput results: PubChem BioAssay, National Center for Advancing Translational Sciences (NCATS)
Integrin act MD – integrin-mediated muscular dystrophy alleviation activation | alpha7betagal myoblasts, beta-gal FDG fluorescence, 48 h | Potency, µM (highest dose often 38.3 µM), for inactives: at the top dose activation, hits mostly activators | AID 624291 | 350,000 tested, 0.064% active;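 note: 100% = response of the positive control SU9516; nearly all actives have a fitted effect of over 60% in size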
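alpha7betagal+/- myoblasts (passage 13, 250/well) treated 48 h at 37C with compounds at 1:260 dilution of DMSO stock. Lysed, then beta-galactosidase activity read as FDG fluorescence (ex 480/em 540) after 30 min, with pre-read for autofluorescence.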
Chronic BCR inh – blocks chronic active B-cell receptor signaling; ABC-DLBCL IkBa-CBG/CBR reporter, luminescence ratio, 4 h; Potency, µM (highest dose often 46.1 µM), for the others: at the highest dose activity change, negative = inhibition, most hits filed as inhibitors; 340,000 tested, 0.05% active; active = well fitted inhibition curve with a large enough effect in the signal ratio, with a control signal flat, not every such curve was filed as active; inconclusive = small, poorly fitted or top-dose-only effect, or effect the other way, or a change in a side signal; the % refers to the signal ratio;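 note: plate controls were basal doxycycline-induced cells for no effect and cells given 10 µM MG132 for full effect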
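Concentration-response series (up to 46 uM) were applied to TMD8 dual-reporter cells for 4 h at 37C with doxycycline. Green/red ratio, after filter-overlap correction, defined %Activity; red signal alone was normalised to basal cells and zero luminescence.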
RORgamma inh – ROR gamma (mouse) transcription inhibition. Potency, µM (top dose mostly 53.6 µM), without a hit: at the highest dose activity change, negative = inhibition, usual class: inhibitors. Drosophila S2 Gal4-RORgamma UAS-luciferase reporter, 20 h. 310,000 tested, 5.4% active; note: % is set by controls: 0 for no effect and ±100 for the full control effect; nearly all actives have a fitted effect of over 60% in size
Target sequence (P51450 whole entry, looked up, the tested form may be a part): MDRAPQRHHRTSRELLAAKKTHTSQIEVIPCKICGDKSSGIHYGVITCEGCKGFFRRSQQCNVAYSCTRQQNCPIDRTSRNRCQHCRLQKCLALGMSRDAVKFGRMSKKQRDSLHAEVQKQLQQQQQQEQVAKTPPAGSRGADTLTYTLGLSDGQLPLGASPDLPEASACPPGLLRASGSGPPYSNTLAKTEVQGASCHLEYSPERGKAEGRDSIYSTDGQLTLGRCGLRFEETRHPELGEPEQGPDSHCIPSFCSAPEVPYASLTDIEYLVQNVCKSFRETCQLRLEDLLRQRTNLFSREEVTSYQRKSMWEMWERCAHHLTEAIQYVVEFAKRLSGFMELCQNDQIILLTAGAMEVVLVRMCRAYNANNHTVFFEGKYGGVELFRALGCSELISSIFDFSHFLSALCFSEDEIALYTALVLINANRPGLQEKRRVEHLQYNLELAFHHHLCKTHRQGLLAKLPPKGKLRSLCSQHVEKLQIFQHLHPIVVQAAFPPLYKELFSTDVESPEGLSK
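A Gal4/UAS one-hybrid system in insect cells: metallothionein-promoter Gal4–ROR gamma fusion plus Photinus luciferase reporter. Copper sulfate 700 uM final, 20 hr ambient incubation, luminescent detection after 10 min with reagent.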
Mito fusion act – mitochondrial division inhibition or fusion activation | S. cerevisiae fusion-defective mutant growth rescue, CellTiterGlo 48 h | 320,000 tested, 0.23% active | Potency, µM (top dose mostly 46.1 µM), for the others: at the top dose growth rescue (activation), hits mostly activators | AID 485298; note: % of control where 0% means no effect; nearly all actives have a fitted effect of over 45% in size
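Temperature-sensitive fusion-defective S. cerevisiae (e.g. fzo1-1, mgm1-5) were grown with compound in YPEG medium (3% ethanol, 3% glycerol) for 48 hours at 37C. Growth rescue was measured as viability by CellTiterGlo luminescence after 10 minutes at ambient.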
uPA surface inh – inhibitors of cell surface uPA generation | cell surface uPA generation assay, qHTS | Potency, µM (series often up to 38.3 µM), without a hit: top-dose activity change, negative = inhibition, hits mostly inhibitors | 330,000 tested, 0.31% active; active = well fitted inhibition curve with a large enough effect; inconclusive = small, poorly fitted or top-dose-only effect; inactive = no such curve, though single readings can be large or run the other way; tested in mouse RAW 264.7 cells; note: % is set by controls: 0 for no effect and ±100 for the full control effect; nearly all actives have a fitted effect of over 55% in size
Gal4-VP16 FLuc – Gal4-VP16 reporter inhibition counter-screen; 310,000 tested, 3.5% active; Drosophila S2 Gal4-VP16 UAS-luciferase, luminescence, 20 h; Potency, µM (top dose mostly 53.6 µM), for inactives: at the top dose activity, negative = inhibition, hits mostly inhibitors;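 note: Gal4-VP16 expression switched on by copper sulfate through the metallothionein promoter; % is set by controls: 0 for no effect and ±100 for the full control effect; nearly all actives have a fitted effect of over 50% in size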
An asterisk follows results filed as active; ? = inconclusive; . = no result shown; [ ] = dose if it differs, or a comment. This is a sample that favours compounds with a hit; in the whole collection about 5.5% have one here. Unless noted, calls come from the whole dose curve; as a rule, active = well fitted curve in the direction sought with a large enough effect; inconclusive = small, poorly fitted or top-dose-only effect, or another doubt; inactive = no such curve, though single readings can be large; an effect the other way counts as inactive or inconclusive. Potency is the fitted concentration of half-maximal effect.

SMILES | Integrin act MD | Chronic BCR inh | RORgamma inh | Mito fusion act | uPA surface inh | Gal4-VP16 FLuc
Cn1cnnc1SCc1nc(N)nc(Nc2ccccc2)n1 | ? | -2% | 12% | -1% | -5% | 2%
S=C1NCN(CCc2ccccc2)CN1 | 11% | -3% | -19% | -3% | 0% | -2%
COc1cccc(NC(=O)Nc2cccs2)c1 | -19% | 2% | 6.3µM* | 1% | 2% | 5µM*
S=C(NCc1ccccc1Cl)Nc1ccccc1Cl | 18% | ? | 0.56µM* | 8% | -9% | 2.8µM*
O=C(c1cccc(NS(=O)(=O)c2ccc(Br)cc2)c1)N1CCCCC1 | -8% | ? | . | -1% | 2% | .
CCN(CC)c1ccc(/C=N/NC(=O)c2cc(C)nc3ccccc23)cc1 | -22% | ? | 11µM* | -3% | -10% | ?
Fc1ccc(NC(=S)NC2CC3CCCC(C2)N3Cc2cccs2)cc1 (stereo unspecified) | -4% | -5% | 10µM* | -9% | -3% | ?
CC(C)(C)c1ccc2c(c1)OC(C(=O)N/N=C\c1ccccn1)CO2 (stereo unspecified) | 19% | ? | ? | 16µM* | -3% | 18µM*
COc1ccc(CN(C)C(C)C(=O)Nc2ccc(S(=O)(=O)N3CCCCC3)cc2)cc1F (stereo unspecified) | -22% | -7% | . | 15% | ? | .
O=C(CCc1ccccc1)N1N=C(c2ccncc2)CC1(O)C(F)(F)F (stereo unspecified) | 26% | 0% | -3% | 2% | -1% | 1%
CCOC(OCC)c1cn(Cc2ccc(C(=O)c3ccccc3)cc2)nn1 | -31% | ? | ? | -5% | ? | 18µM*
NNC(=O)CSc1cccc2cccnc12 | 13% | -7% | 23% | -41% | -4% | -20%
O=C(C#Cc1ccccc1)c1ccco1 | -56% | ? | 2.8µM* | -55% | -5% | 3.2µM*
O=[N+]([O-])c1ccc(O)c2cccnc12 | -13% | -4% | ? | -5% | 2% | -22%
COc1cc2c(cc1OC)C(c1ccccc1)N(C(=O)CCl)CC2 (stereo unspecified) | -73% | ? | 25µM* | -7% | -6% | ?
COC(=O)NC(NC(=S)Nc1cccc(C)c1)C(Cl)(Cl)Cl (stereo unspecified) | 13% | -2% | -14% | -4% | 2% | -20%
CCOc1ccc(/C=N/Nc2cc(C)nc(N3CCOCC3)n2)cc1 | -21% | 3% | 31% | -4% | 1% | -8%
CCn1c(N)cc(=O)[nH]c1=S | 0% | . | . | . | 3% | .
CCSc1nnc(NC(=O)C2Cc3ccccc3CN2C(=O)c2ccco2)s1 (stereo unspecified) | 4% | 1% | 10µM* | 3% | 1% | ?
O=C(NCCCn1ccnc1)/C(=C/c1cccs1)NC(=O)c1ccco1 | 8.9µM* | ? | -1% | -4% | 3% | 4%
COCC(=O)OC/C(O)=C(\C#N)c1nc2ccccc2[nH]1 | -63% | ? | ? | -6% | -3% | 2.8µM*
COc1cc(Br)cc(/C=N/NC(=O)Cc2ccc(C(F)(F)F)cc2[N+](=O)[O-])c1O | 33% | ? | 0.14µM* | 3% | -10% | 0.35µM*
CCOc1ccccc1-c1nnc2n1N=C(c1ccccc1OC)CS2 | . | . | ? | . | . | -3%
O=C(NCC(c1cccnc1)N1CCN(c2ccccc2)CC1)OCc1ccccc1 (stereo unspecified) | -24% | 6% | -14% | 28% | 2% | -7%
CS(=O)(=O)N(CC(=O)N1CCN(C(c2ccccc2)c2ccccc2)CC1)C1CCCCC1 | 4% | 10% | 13µM* | 4% | -4% | -1%
SMILES | Integrin act MD | Chronic BCR inh | RORgamma inh | Mito fusion act | uPA surface inh | Gal4-VP16 FLuc
O=C(NC(=S)N1CCCC1)c1cccc([N+](=O)[O-])c1 | -8% | -1% | 2µM* | -11% | -4% | 0.71µM*
Nc1ccc(C#Cc2ccc3c(=O)c4ccccc4oc3c2)cc1 | 27% | -12% | -16% | 0% | 1.3µM* | -1%
C=CCCN(C(C)C(=O)OC)S(=O)(=O)c1ccccc1Br (stereo unspecified) | . | . | -23% | . | . | -4%
COc1ccc(-n2ncc3c2CC(C)(C)CC3NC(=O)c2c(C)cc(=O)oc2C)cc1 (stereo unspecified) | 21% | 4% | 1% | -10% | -3% | -9%
CCOC(=O)CNC(=O)CSc1nc2cccnc2n1Cc1ccccc1 | 21% | ? | 7% | -1% | 2% | -3%
Cc1cc(=S)nc(-c2ccccn2)[nH]1 | -47% | ? | 0.79µM* | 5% | -5% | ?
Cc1onc(-c2ccccc2)c1C(=O)NNC(=S)NC(=O)c1ccc2c(c1)OCO2 | -46% | ? | 2.5µM* | -2% | -1% | -15%
Cc1nc(NC2CCCCC2)c2nc(-c3ccccc3)n(C(C)CN(C)C)c2n1 (stereo unspecified) | . | . | 10µM* | . | . | -1%
CC(C)[C@H](NC(=O)[C@@H]1Cc2ccccc2CN1C(=O)OC(C)(C)C)C(=O)NCC1CCCO1 (stereo partly specified) | 1% | 0% | -3% | -5% | 3% | 0%
CCCC[C@@H]1C[C@H]1C(NC(=O)c1ccccc1)c1ccc(C(F)(F)F)cc1 (stereo partly specified) | . | . | 16µM* | . | . | ?
CCOc1cc(NC(=S)NCC2CCCO2)c(OCC)cc1NC(=O)c1ccccc1 (stereo unspecified) | -7% | 19% | 6.3µM* | -8% | 1% | 11µM*
CCCCN1CNC(=S)N(CCc2ccccc2)C1 | -12% | -11% | 2.8µM* | 3% | -4% | 4.5µM*
CC(=O)O/N=C/c1c(N2CCOCC2)n(C)c2ccccc12 | -58% | ? | 6.3µM* | -6% | -11% | 11µM*
CC(C(=O)NC(C)(C)C)N1C(=O)c2cccc3cccc(c23)C1=O (stereo unspecified) | -6% | 0% | -12% | -1% | 2% | 7%
COC(=O)C1C(=O)c2c([nH]c(C(=O)OCC3CCCO3)c2C)CC1C (stereo unspecified) | 0% | 17% | -18% | 1% | 13µM* | -6%
CCOC(=O)c1nn(-c2ccccc2)c2nnc(Cc3ccc(Cl)cc3)c(=O)n12 | 6% | ? | 9% | -9% | -13% | -12%
COc1ccc(C(=O)NC2CCN(CC(=O)Nc3c(C)cccc3C)CC2)cc1OC | -15% | 2% | 6%[1.91 µM] | 0% | 4% | 10%
COc1cc(OC)c2c(-c3cccc(-c4ccc(CO)cc4)c3)cc(=O)oc2c1 | -37% | ? | -38% | . | 0.89µM* | ?
O=C(COC(=O)CNC(=O)c1ccc([N+](=O)[O-])o1)Nc1ncc(C(F)(F)F)cc1Cl | -1% | 1% | . | 0% | -29% | .
NC(=O)C1CCN(c2oc(/C=C/c3ccc(F)cc3)nc2S(=O)(=O)c2ccccc2)CC1 | 16% | -1% | 8% | 0% | -4% | -11%
CCOc1ccc(N=Cc2c(C)[nH]n(-c3nc4ccccc4[nH]3)c2=O)cc1 | 11% | ? | 14µM* | -25% | -9% | ?
CC(C)c1ccc(CN2CCN(C(=O)CCl)CC2)cc1 | -80% | ? | 5% | -2% | 3.5µM* | -2%
